Screening data: PubChem BioAssay, several laboratories
Most compounds without a hit are left out; they make up all but 27% or so of the library.
CYP2C9 act: activators of human CYP2C9 | P11712 | recombinant CYP2C9, luciferin-H conversion, luminescence; stronger effect = higher value; factor 1 = untreated enzyme, 0 = blocked | activation factor at 5 µM | 1.4% of 96,000 active | AID 1024;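 active = activation factor of 2 or more for CYP2C9 at a 5 µM dose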;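 also: 0 = sulfaphenazole-blocked wells and 1 = vehicle-only wells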
Target sequence (P11712 whole entry, looked up): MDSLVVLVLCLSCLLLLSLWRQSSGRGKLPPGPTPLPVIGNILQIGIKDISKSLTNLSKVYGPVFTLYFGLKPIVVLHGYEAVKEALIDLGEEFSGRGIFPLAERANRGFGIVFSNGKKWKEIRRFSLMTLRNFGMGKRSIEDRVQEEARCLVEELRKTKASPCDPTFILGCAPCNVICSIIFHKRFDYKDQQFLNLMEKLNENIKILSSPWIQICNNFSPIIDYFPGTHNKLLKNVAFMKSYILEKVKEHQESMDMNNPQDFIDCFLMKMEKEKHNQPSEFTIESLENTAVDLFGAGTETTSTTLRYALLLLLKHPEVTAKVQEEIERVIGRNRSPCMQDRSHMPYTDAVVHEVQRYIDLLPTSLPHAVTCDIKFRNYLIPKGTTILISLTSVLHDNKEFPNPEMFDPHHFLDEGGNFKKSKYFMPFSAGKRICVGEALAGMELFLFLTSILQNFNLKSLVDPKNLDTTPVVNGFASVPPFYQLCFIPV
CYP2C19 inh: inhibitors of human CYP2C19; CYP2C19 Supersomes, luciferin-H EGE luminescence, 30 min; inhibition, % at 5 µM; 21% of 96,000 active; AID 778;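 active = CYP2C19 inhibition above a set limit at 5 µM in the primary screen, cut at about 50% in these data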;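 also: plate controls were negative control wells for no effect and 2.5 mM tranylcypromine positive control for full effect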
CYP2C19 activ: cytochrome P450 2C19 (human) activation; activation factor at 5 µM; AID 1025; P33261; recombinant CYP2C19, luciferin-H EGE luminescence; stronger effect = higher value; 0 = fully inhibited enzyme, 1 = untreated enzyme; 96,000 tested, under 10 active;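 active = activation factor of at least 2 at 5 µM in the primary screen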;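 also: 0 = wells with 2.5 mM tranylcypromine and 1 = vehicle-only wells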
CYP2C9 inh: blocks human cytochrome P450 2C9; CYP2C9 Supersomes, luciferin-H conversion, luminescence; inhibition, % at 5 µM; 20% of 96,000 active;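 active = blocking of liver enzyme CYP2C9 beyond about 50% at 5 µM, limit read from the data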
Cav32 inh: human Cav3.2 channel inhibition, primary screen; O95180; 4% of 100,000 active; Cav3.2-expressing cells, Fluo-4 calcium fluorescence FDSS; stronger effect = lower value; B-score at 10 µM; AID 449739;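 active = single-dose well whose peak fluorescence ratio is a statistical outlier from its plate by either plate-standardised score or position-corrected B-score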
Starred values were filed as active, the others as inactive; i = inactive; nt = not tested or not shown.

SMILES	CYP2C9 act	CYP2C19 inh	CYP2C19 activ	CYP2C9 inh	Cav32 inh
N/C(=N\c1nc2c(c(=O)[nH]1)CCCC2)Nc1ccccc1Sc1ccccc1	0.4	46	0.5	63*	0.37
CCOc1ccc(-c2[nH]ncc2Oc2cccc(OC)c2)c(O)c1	0	99*	0	100*	-0.9
CCc1nc(NCCc2ccccn2)c2nnn(Cc3ccccc3F)c2n1	0.3	69*	0.3	67*	-1.2
Cn1cc(C(=O)c2ccc(F)cc2)cc1-c1nc2ccccc2n1C	0.6	25	0.8	37	-1.2
CCOc1cc(C2C(C(=O)OCC(C)C)=C(C)N=C3SCCC(=O)N32)ccc1OC(C)=O (stereo not drawn)	0.6	52*	0.5	40	-2.7
O=C(CNC(=O)c1ccc(Br)o1)NCc1ccc2c(c1)OCO2	0.8	12	0.9	16	1
C/C(O)=C\c1nc2ccccc2oc1=O	1.1	-12	1.1	-14	0.031
N#CC(c1ccc(F)cc1)c1ccc(C(=O)c2ccccc2)cc1 (stereo not drawn)	0.1	76*	0.2	91*	-0.83
O=C(O)C1C2C=CC(C2)C1C(=O)Nc1ccc(C(=O)N2CCCCC2)cc1 (stereo not drawn)	0.9	15	0.9	5	nt
CC(CC(=O)c1cccs1)CC(=O)c1cccs1	0.1	100*	0	93*	0.9
Cc1cc(C)nc(SCc2nnc(SCC(=O)Nc3ccc(C)c(C)c3)n2Cc2ccco2)n1	0.6	33	0.7	43	-8*
Cc1ccc2nsnc2c1S(=O)(=O)N1CCN(Cc2ccc3c(c2)OCO3)CC1	0.3	97*	0	73*	0.071
Cc1cc(Nc2cc(Cl)nc(Sc3ccc(NC(=O)C4CC4)cc3)n2)n[nH]1	nt	nt	nt	nt	0.33
Cc1ccccc1CSc1n[nH]c(NS(=O)(=O)c2ccccc2)n1	0.8	36	0.6	18	-0.49
O=C(COc1ccccc1)Nc1nnc(-c2ccc(Cl)s2)o1	0.5	13	0.9	49	-4.8*
COc1ccc(OC)c(N(CC(=O)N2CCC(C)CC2)S(=O)(=O)c2ccc(OC)c(OC)c2)c1	0.6	16	0.8	39	-0.69
CCSc1nnc(NC(=O)CN(C)S(=O)(=O)c2ccc(F)cc2)s1	0.2	81*	0.2	75*	-0.57
CCN1c2cccc3cccc(c23)S1(=O)=O	6.2*	78*	0.2	i	nt
O=S1(=O)CCN(Cc2ccc(Cl)c(Cl)c2)CC1	1	54*	0.5	2	0.19
COc1ccc(C(C)=O)cc1CN1C(=O)NC2(CCCCCC2)C1=O	0.7	88*	0.1	29	0.69
COC(=O)C1=C(C)N(C)C(C)=C(C(=O)OC)C1c1ccncc1	0.2	78*	0.2	79*	1.6
Cc1ccc(SCC(=O)NCCSC(C)(C)C)cc1	0.6	34	0.7	38	0.013
CN(C)c1cccc(C(=O)OCc2cc(=O)oc3cc(O)ccc23)c1	0.2	57*	0.4	79*	-0.56
CN(CC(=O)Nc1sccc1C#N)C1CCCCC1	nt	nt	nt	nt	0.48
CCOC(=O)c1[nH]c(C)c(C(=O)N2CCN(C(=O)c3ccco3)CC2)c1C	nt	nt	nt	nt	-0.64
SMILES	CYP2C9 act	CYP2C19 inh	CYP2C19 activ	CYP2C9 inh	Cav32 inh
COc1ccc(C(=O)c2cc3ccc(O)cc3oc2=O)cc1	0.7	63*	0.4	35	0.63
O=C1C2CCCN2C(c2ccccc2)N1c1nccs1 (stereo not drawn)	1	13	0.9	-1	-0.058
COc1ccc(C(=O)CSc2nnc(CNC(=O)c3ccc(OC)cc3)n2C)cc1	1	10	0.9	4	-0.99
COc1cccc(Oc2ccc(N)cn2)c1	1.1	19	0.8	-6	-1.6
CCN(CC)CCCN1C(=O)C(=O)/C(=C(/O)c2ccc3c(c2)CC(C)O3)C1c1cccnc1 (stereo not drawn)	1.2	-6	1.1	-17	nt
CCCCCSc1nnc2c(n1)OC(c1cccn1C)N(C(C)=O)c1ccccc1-2 (stereo not drawn)	0.2	45	0.5	83*	-2
COc1ccc(C(O)Cc2nc3ccccc3n2C)cc1OC (stereo not drawn)	nt	nt	nt	nt	0.71
c1ccc(-c2nn3c(Cn4nnc5ccccc54)nnc3s2)nc1	0.6	78*	0.2	39	0.062
O=C(COc1ccc(-n2cnnn2)cc1)NCCc1ccc(F)cc1	0.9	4	1	11	-0.11
